# Experimental data published in the supplement of paper PMC7695840.
# Where a name gives a salt, the structure may show the parent alone.
# Tests used:
# [1] = system: Staphylococcus aureus MW2 delta-mecA (mecA-); assay: normalized GFP fluorescence (growth of mecA- strain) (fraction of control range); higher = more growth of mecA- strain; details: compound concentration: 150 uM; cefoxitin: subinhibitory; fluorescent label: GFP
# In short: (§1)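 In 1536-well plates holding 150 μM compound (1.5% DMSO), a 1:1 mix of pre-induced S. aureus MW2 cells was added at 5 µL/well, in one replicate. One strain carried the gene and DsRed, the other lacked the gene and carried GFP, and the LB held a subinhibitory antibiotic dose chosen daily. Plates stood unshaken for 20 h at 37 °C, 90% humidity, before DsRed (540/590) and GFP (485/520) readings, which were scaled per plate to single-strain control medians, with plates high in untreated ratio and rows above DsRed/GFP 10 dropped.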
# [2] = system: Staphylococcus aureus MW2 (mecA+); assay: normalized DsRed fluorescence (growth of mecA+ strain) (fraction of control range); higher = more growth of mecA+ strain; details: compound concentration: 150 uM; cefoxitin: subinhibitory; fluorescent label: DsRed
# In short: as §1
Structure (SMILES),normalized GFP fluorescence [1],normalized DsRed fluorescence [2]
NS(=O)(=O)Cc1noc2ccccc12 [Zonisamide],0.595,0.893
Cc1ccc(S(=O)(=O)NC(=O)NN2CCCCCC2)cc1,0.372,0.655
S=P(N1CC1)(N1CC1)N1CC1,0.213,0.86
CCCCC1=NC2(CCCC2)C(=O)N1Cc1ccc(-c2ccccc2-c2nnn[nH]2)cc1,0.0654,0.337
CO[C@H]1C(=O)[C@]2(C)[C@@H](OC)C[C@H]3OC[C@@]3(OC(C)=O)[C@H]2[C@H](OC(=O)c2ccccc2)[C@]2(O)C[C@H](OC(=O)[C@H](O)[C@@H](NC(=O)OC(C)(C)C)c3ccccc3)C(C)=C1C2(C)C [Cabazitaxel (Jevtana)],0.256,1.24
CN(C)CCc1c[nH]c2ccc(Cn3cncn3)cc12,0.425,0.751
CCCCCCCCCCC[C@@H](C[C@@H]1OC(=O)[C@H]1CCCCCC)OC(=O)[C@H](CC(C)C)NC=O,0.94,0.482
CCCc1cc(C(N)=S)ccn1 [Protionamide (Prothionamide)],0.749,0.698
Cc1c(O)c(=O)ccn1C [Deferiprone],0.292,0.96
CCC(C)CCCCC(=O)NC(CCN)C(=O)NC(C(=O)NC(CCN)C(=O)NC1CCNC(=O)C(C(C)O)NC(=O)C(CCN)NC(=O)C(CCN)NC(=O)C(CC(C)C)NC(=O)C(Cc2ccccc2)NC(=O)C(CCN)NC1=O)C(C)O (centres undefined),0.159,1.05
CCCCCCOC(=O)NC(=N)c1ccc(NCc2nc3cc(C(=O)N(CCC(=O)OCC)c4ccccn4)ccc3n2C)cc1,0.00832,0.473
CC(O)C(=O)O.N (centres undefined),0.217,0.837
O=C1CN(/N=C/c2ccc([N+](=O)[O-])o2)C(=O)N1,0.0054,0.0533
C1CCN2C[C@@H]3C[C@@H](CN4CCCC[C@@H]34)[C@H]2C1,0.334,0.556
Cc1cc(=O)[nH]c(=S)[nH]1,0.707,0.716
CC(C(=O)O)c1cccc(C(=O)c2ccccc2)c1 (centres undefined),0.247,0.413
O=C(O)C(=O)O.[NH-][C@@H]1CCCC[C@H]1[NH-].[Pt+2],0.253,1.17
CC(C(=O)O)c1ccc(-c2ccccc2)c(F)c1 (centres undefined),0.201,0.435
CN(C)CCCN1c2ccccc2CCc2ccc(Cl)cc21,-0.0283,0.939
O=C1CCC(N2C(=O)c3ccccc3C2=O)C(=O)N1 (centres undefined),0.261,0.635
CCN(CC)C(=O)c1cccc(C)c1,0.46,1.18

Structure (SMILES),normalized GFP fluorescence [1],normalized DsRed fluorescence [2]
O=C(Nc1cccc2c(=O)cc(-c3nnn[nH]3)oc12)c1ccc(OCCCCc2ccccc2)cc1 [Pranlukast],0.0957,0.714
CN1C(CCl)Nc2cc(Cl)c(S(N)(=O)=O)cc2S1(=O)=O (centres undefined) [Methyclothiazide],0.383,0.579
COc1ccccc1OCC(O)CO (centres undefined),0.274,0.991
CCCCCCCCCCCCCCCCCCCCCCO,0.3,0.765
CC(C)(Sc1cc(C(C)(C)C)c(O)c(C(C)(C)C)c1)Sc1cc(C(C)(C)C)c(O)c(C(C)(C)C)c1,0.792,0.839
O=C(O)COCCN1CCN([C@H](c2ccccc2)c2ccc(Cl)cc2)CC1,0.222,0.775
CO/N=C(\C(=O)N[C@@H]1C(=O)N2C(C(=O)O)=C(C[N+]3(C)CCCC3)CS[C@H]12)c1csc(N)n1,0.0193,0.073
CN1CCOC(c2ccccc2)c2ccccc2C1 (centres undefined),0.242,0.81
Fc1ccc([C@@H]2CCNC[C@H]2COc2ccc3c(c2)OCO3)cc1,-0.0171,1.15
Cn1ncnc1[C@H]1c2n[nH]c(=O)c3cc(F)cc(c23)N[C@@H]1c1ccc(F)cc1 [Talazoparib (BMN 673)],0.42,0.777
CCCCCCCN(CC)CCCC(O)c1ccc(NS(C)(=O)=O)cc1 (centres undefined) [Ibutilide fumarate],0.723,0.737
CC(=O)O[C@H]1C[C@@H]2CC[C@@H]3[C@H](CC[C@@]4(C)[C@H]3C[C@H]([N+]3(C)CCCCC3)[C@@H]4OC(C)=O)[C@@]2(C)C[C@@H]1N1CCCCC1,0.425,0.572
CCCCCNC(=N)N/N=C/c1c[nH]c2ccc(OC)cc12,0.0155,0.587
Clc1ccccc1CN1CCc2sccc2C1,0.281,0.684
NC(=O)[C@@H]1CCCN1C(=O)[C@H](Cc1c[nH]cn1)NC(=O)[C@@H]1CCC(=O)N1,0.621,0.766
OCc1ccccc1O,0.351,0.713
CC(C[N+](C)(C)C)OC(N)=O (centres undefined),0.554,0.879
C1N2CN3CN1CN(C2)C3,0.209,0.452
Nc1ncn([C@@H]2O[C@H](CO)[C@@H](O)[C@H]2O)c(=O)n1,0.292,0.51
CC(C)Cc1ccc(C(C)C(=O)O)cc1 (centres undefined),0.142,0.294
CC1Cc2ccccc2N1NC(=O)c1ccc(Cl)c(S(N)(=O)=O)c1 (centres undefined),0.39,0.625

Structure (SMILES),normalized GFP fluorescence [1],normalized DsRed fluorescence [2]
Nc1ccc(S(=O)(=O)Nc2nccs2)cc1,0.273,1.4
CNC[C@H](O)c1ccc(O)c(O)c1,0.95,0.812
CN(C)CCc1c[nH]c2ccc(C[C@H]3COC(=O)N3)cc12,0.31,0.962
OC[C@H]1O[C@@H](c2ccc(Cl)c(Cc3ccc(O[C@H]4CCOC4)cc3)c2)[C@H](O)[C@@H](O)[C@@H]1O,0.499,0.698
Clc1ccc(C(Cn2ccnc2)OCc2c(Cl)cccc2Cl)c(Cl)c1 (centres undefined) [Isoconazole nitrate (Travogen)],-0.00251,0.00958
CC[C@@H]1C(=O)OC[C@@H]1Cc1cncn1C,0.483,0.892
CC(C)(C#N)c1cc(Cn2cncn2)cc(C(C)(C)C#N)c1,0.351,0.796
CN(C)C/C=C/C(=O)Nc1cc2c(Nc3ccc(F)c(Cl)c3)ncnc2cc1O[C@H]1CCOC1 [Afatinib (BIBW2992)],-0.00507,1.68
Nc1nc2ccc(OC(F)(F)F)cc2s1,0.622,0.37
Nc1nc(CC(=O)Nc2ccc(CCNC[C@H](O)c3ccccc3)cc2)cs1 [Mirabegron (YM178)],0.336,1.03
COC(=O)Nc1nc2cc(C(=O)c3ccc(F)cc3)ccc2[nH]1,0.715,0.661
CCN(CC)C(=O)c1cccnc1,0.263,0.829
CCC1=C[C@@H]2CN(C1)Cc1c([nH]c3ccccc13)[C@@](C(=O)OC)(c1cc3c(cc1OC)N(C)[C@H]1[C@@](O)(C(=O)OC)[C@H](OC(C)=O)[C@]4(CC)C=CCN5CC[C@]31[C@@H]54)C2 [Vinorelbine (Navelbine)],0.108,0.921
O=C1c2ccccc2C(=O)C1c1ccccc1 [Phenindione (Rectadione)],0.0982,0.634
Cc1onc(-c2ccccc2)c1-c1ccc(S(N)(=O)=O)cc1 [Valdecoxib],0.291,0.573
COc1cc2nccc(Oc3ccc(NC(=O)Nc4cc(C)on4)c(Cl)c3)c2cc1OC [Tivozanib (AV-951)],0.445,1.09
O=C(c1ccccc1)c1ccc2n1CCC2C(=O)O (centres undefined),0.247,0.711
Cn1cnc([N+](=O)[O-])c1Sc1ncnc2[nH]cnc12,0.269,1.03
CCN(CC)C(=O)/C(C#N)=C/c1cc(O)c(O)c([N+](=O)[O-])c1 [Entacapone],0.111,1.35
NC12CC3CC(CC(C3)C1)C2,0.453,0.794
C[N+](C)(C)CCOC(N)=O,0.245,0.816

Structure (SMILES),normalized GFP fluorescence [1],normalized DsRed fluorescence [2]
Cc1ccc(O)c([C@H](CCN(C(C)C)C(C)C)c2ccccc2)c1 [Tolterodine tartrate (Detrol LA)],0.08,0.489
NC(=O)c1ncn([C@@H]2O[C@H](CO)[C@@H](O)[C@H]2O)n1,0.38,0.58
CCCCC1C(=O)N(c2ccccc2)N(c2ccc(O)cc2)C1=O (centres undefined),-0.0111,0.377
CC1(C)O[C@@H]2[C@@H](CO[C@@]3(COS(N)(=O)=O)OC(C)(C)O[C@@H]23)O1,0.798,0.547
CCCC(CCC)C(=O)O [Valproic acid sodium salt (Sodium valproate)],0.506,0.638
O=c1oc2cc(O)ccc2s1 [Tioxolone],0.428,0.731
CC(C)(C)NCC(O)COc1cccc2c1CC(O)C(O)C2 (centres undefined),0.721,0.671
N=C(N)N,0.207,0.654
N#Cc1c(N(CC(=O)O)CC(=O)O)sc(C(=O)O)c1CC(=O)O [Strontium ranelate (Protelos)],0.212,0.694
CC(=O)[C@H]1CC[C@H]2[C@@H]3C=CC4=CC(=O)CC[C@@]4(C)[C@@H]3CC[C@]12C,0.56,0.456
CCCCOc1ccc(CC(=O)NO)cc1 [Bufexamac],0.312,0.828
Cc1nc(=O)c2cc(CN(C)c3ccc(C(=O)N[C@@H](CCC(=O)O)C(=O)O)s3)ccc2[nH]1 [Raltitrexed (Tomudex)],0.657,0.532
COc1ccc2cc([C@H](C)C(=O)O)ccc2c1 [Naproxen (Aleve)],0.0134,0.825
CN(C)CCCN1c2ccccc2Sc2ccccc21,-0.00898,1.06
CN(CCOc1ccc(NS(C)(=O)=O)cc1)CCc1ccc(NS(C)(=O)=O)cc1 [Dofetilide (Tikosyn)],0.244,1.28
CCc1cccc2c3c([nH]c12)C(CC)(CC(=O)O)OCC3 (centres undefined),0.0954,0.562
CC1(C)S[C@@H]2[C@H](NC(=O)[C@H](C(=O)O)c3ccsc3)C(=O)N2[C@H]1C(=O)O,0.468,0.864
C1CNCCN1,0.806,0.885
Clc1ccc2c(c1)CCc1cccnc1C2=C1CCNCC1 [Desloratadine],0.102,0.936
